# A number with no mark means an inactive call. Records with an inconclusive call do not appear. The list shows a part of the results. The source made the active and inactive calls. Calls come from the whole dose curve; as a rule, active = well fitted curve in the direction sought with a large enough effect; inconclusive = small, poorly fitted or top-dose-only effect, or another doubt; inactive = no such curve, though single readings can be large; an effect the other way counts as inactive or inconclusive.
# Tests used:
# [1] = target: Cytochrome P450 3A4 (Homo sapiens) (UniProt P08684); assay: qHTS Assay for Inhibitors and Substrates of Cytochrome P450 3A4 (AID 884); note: series mostly up to about 57 µM; % is set by controls: 0 for no effect and ±100 for the full control effect; nearly all actives have a fitted effect of over 50% in size
# Method in brief: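 20 nM human CYP3A4 with 25 uM Luciferin-PPXE (at KM) in 200 mM KPO4, preincubated 10 min with compound; NADPH regeneration started a 60 min RT reaction. Luciferin detected by luminescence, normalized to 57 uM ketoconazole as full inhibition.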
# [2] = target: DNA dC->dU-editing enzyme APOBEC-3G (Homo sapiens) (UniProt Q9HC16); assay: qHTS for inhibitors of Vif-A3G interactions: Validation (AID 588379); note: 0% is about no effect
# Method in brief: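 HeLa cells stably expressing Vif and A3G-eYFP, 700 cells/well, incubated overnight at 37 deg C, then exposed to compound overnight at 37 deg C. Inhibition of Vif-mediated degradation read as increased yellow fluorescence (Ex 488/Em 500-530) by laser-scanning cytometry.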
# [3] = target: Rap guanine nucleotide exchange factor 3 (Homo sapiens) (UniProt O95398); assay: Confirmatory qHTS for antagonist of cAMP-regulated guanine nucleotide exchange factor 3 (EPAC1) (AID 1645880); note: nearly all actives have a fitted effect of over 55% in size; note: potency is the fitted concentration of half-maximal effect
# Method in brief: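 Nucleotide exchange uses 100 nM EPAC1, 250 nM RAP1B-BODIPY-GDP and 50 uM GDP, with compounds in a concentration-titration series. After 5 min at room temperature, fluorescence (480 nm ex/540 nm em) is read every 5 min for 30 min. Data are normalized to control ATA and DMSO.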
# [4] = target: Rap guanine nucleotide exchange factor 3 (Homo sapiens) (UniProt O95398); assay: Confirmatory qHTS for agonist of cAMP-regulated guanine nucleotide exchange factor 3 (EPAC1) (AID 1645881);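 note: EPAC1 catalysed release of BODIPY-GDP from Rap1B seen as fluorescence loss; 100% = effect of cAMP agonist control; nearly all actives have a fitted effect of over 75% in size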
# [5] = target: Rap guanine nucleotide exchange factor 4 (Homo sapiens) (UniProt Q8WZA2); assay: Confirmatory qHTS for agonist of cAMP-regulated guanine nucleotide exchange factor 4 (EPAC2) (AID 1645884);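 note: nucleotide exchange releases bodipy-GDP from Rap1 and this lowers its fluorescence; % is set by controls: 0 for no effect and ±100 for the full control effect; nearly all actives have a fitted effect of over 65% in size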
# [6] = target: Rap guanine nucleotide exchange factor 4 (Homo sapiens) (UniProt Q8WZA2); assay: Confirmatory qHTS for antagonist of cAMP-regulated guanine nucleotide exchange factor 4 (EPAC2) (AID 1645885); note: % is set by controls: 0 for no effect and ±100 for the full control effect; nearly all actives have a fitted effect of over 25% in size
# [7] = target: Rap guanine nucleotide exchange factor 3 (Homo sapiens) (UniProt O95398); assay: Counterscreen qHTS for antagonist of cAMP-regulated guanine nucleotide exchange factor 3 (EPAC1) (AID 1645888);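 note: fluorescence loss as bound BODIPY-GDP is released from Rap1B; % of control where 0% means no effect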
# Method in brief: (§1)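 Rap1B-BODIPY-GDP 250 nM + GDP 50 uM; cpds 7-pt, final 9.74 nM–152 uM (activator mode) or from 7.32 nM upwards (inhibitor mode); RT; FI 480/540 nm at 5 and 30 min, then ± cAMP, reread.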
# [8] = target: Rap guanine nucleotide exchange factor 3 (Homo sapiens) (UniProt O95398); assay: Counterscreen qHTS for agonist of cAMP-regulated guanine nucleotide exchange factor 3 (EPAC1) (AID 1645889); note: potency is the fitted concentration of half-maximal effect; nearly all actives have a fitted effect of over 40% in size
# Method in brief: as §1
# [9] = target: Vitamin D3 receptor (Homo sapiens) (UniProt P11473); assay: qHTS for Inhibitors of the vitamin D receptor (VDR): Hit Validation using a Beta-Lactamase Assay (AID 602202); note: % is set by controls: 0 for no effect and ±100 for the full control effect
# Method in brief: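 Beta-lactamase reporter read-out (447 nm emission of cleaved FRET substrate, 2 h) after 18 h compound exposure of HEK293 cells carrying a VDR-GAL4 fusion and UAS reporter, stimulated with LG190178.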
# [10] = qHTS for Inhibitors of the vitamin D receptor (VDR): Hit Validation using a Cytotoxicity Assay (AID 602204);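 note: plate controls were DMSO for no effect and high-concentration cycloheximide for full effect; nearly all actives have a fitted effect of over 75% in size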
# Method in brief: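 Viability read-out: luminescent ATP quantification after 18 h compound exposure. Plated cells (20,000/well) had 4 h before dosing; reagent incubation 30 min. High-concentration cycloheximide marks full kill, DMSO no effect.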
# [11] = target: Phosphoglycerate kinase, glycosomal (Trypanosoma brucei brucei) (UniProt P07378); assay: qHTS for inhibitors of Phosphogylcerate Kinase: Hit Validation Screen (AID 686980); conditions: TbPGK coupled GAPDH assay, Kinase-Glo luminescence; note: potency is the fitted concentration of half-maximal effect; nearly all actives have a fitted effect of over 65% in size
# Method in brief: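 Luminescent ATP detection (Kinase-Glo Plus) follows a 60-minute room-temperature incubation, with wells lacking PGK as controls. Buffer: 100 mM TEA (pH 7.6), 5 mM MgCl2, 0.01% Tween-20. Coupling enzyme GAPDH (100 nM final) supplies unstable 1,3-BPG in-well.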
# [12] = target: DNA polymerase iota (Homo sapiens) (UniProt Q9UNA4); assay: qHTS for Inhibitors of Polymerase Iota: Confirmatory Assay for Cherry-picked Compounds (AID 720496); conditions: Pol iota primer extension, TAMRA/BHQ fluorescence; note: potency is the fitted concentration of half-maximal effect
# Method in brief: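 Read-out is TAMRA fluorescence (525 nm excitation, 598 nm emission) at 0 and 10 min. It reflects strand displacement from a BHQ-2-quenched template by 10 nM Pol iota, with 50 nM final substrate after 15 min compound preincubation.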
# [13] = target: Bifunctional 3'-5' exonuclease/ATP-dependent helicase WRN (Homo sapiens) (UniProt Q14191); assay: qHTS for Inhibitors of WRN Helicase: Confirmatory Assay for Cherry-picked Compounds. (AID 720497); conditions: WRN helicase DNA unwinding, fluorescence kinetic; note: potency is the fitted concentration of half-maximal effect; nearly all actives have a fitted effect of over 65% in size
# Method in brief: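 WRN (20 nM) was preincubated 15 min at RT with compound, then started with 100 nM forked duplex oligonucleotide and 2 mM ATP. Unwinding was read kinetically by red fluorescence (ex 525/em 598 nm), normalized to enzyme-free and uninhibited controls.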
# [14] = target: Flap endonuclease 1 (Homo sapiens) (UniProt P39748); assay: qHTS Assay for the Inhibitors of FEN1: Confirmatory Assay for Cherry-picked Compounds (AID 720498); conditions: FEN1 flap cleavage, TAMRA/BHQ2 fluorogenic DNA substrate; note: potency is the fitted concentration of half-maximal effect; nearly all actives have a fitted effect of over 60% in size
# Method in brief: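 FEN1 at 10 nM was preincubated with compound for 15 min at room temperature, then 50 nM (final) double-flap DNA substrate was added. TAMRA fluorescence released from the BHQ-2-quenched flap was read at 0 and 15 min (ex 525/em 598 nm).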
# [15] = qHTS for Inhibitors of WRN Helicase: Thiazole Orange DNA Binding Counterscreen (AID 720499); conditions: thiazole orange DNA binding displacement, fluorescence;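 note: drop in dye fluorescence marks compound binding to DNA; potency is the fitted concentration of half-maximal effect; nearly all actives have a fitted effect of over 60% in size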
# Method in brief: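 Thiazole orange displacement counterscreen: compounds added to 50 nM unlabeled DNA with 100 nM ThO. Fluorescence (ex 480, em 530 nm) read after 15 min at room temperature; activity flags nonspecific DNA binding.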
# [16] = target: DNA polymerase kappa (Homo sapiens) (UniProt Q9UBT6); assay: qHTS for Inhibitors of Polymerase Kappa: Confirmatory Assay for Cherry-picked Compounds (AID 720501); conditions: purified Pol-kappa, fluorescent strand-displacement substrate; note: potency is the fitted concentration of half-maximal effect
# Method in brief: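 Strand-displacement fluorescence read-out: TAMRA reporter released from a BHQ-2-quenched template, measured at 525/598 nm over a 10 min kinetic window. Substrate was 50 nM final; enzyme was 10 nM Pol-kappa, preincubated 15 min at room temperature with compound.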
# [17] = target: DNA polymerase eta (Homo sapiens) (UniProt Q9Y253); assay: qHTS for Inhibitors of Polymerase Eta: Confirmatory Assay for Cherry-picked Compounds (AID 720502); conditions: Pol eta primer extension, TAMRA/BHQ fluorescence, 10 min; note: potency is the fitted concentration of half-maximal effect
# Method in brief: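 Human Pol eta (10 nM) was preincubated with compounds for 15 min at room temperature before adding 50 nM (final) DNA substrate: primer plus TAMRA reporter strand annealed to a BHQ-2-labeled template. Fluorescence (ex 525/em 598 nm) was read at 0 and 10 min.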
# [18] = target: RecQ-like DNA helicase BLM (Homo sapiens) (UniProt P54132); assay: qHTS for Inhibitors of WRN Helicase: BLM Helicase Counterscreen for WRN Inhibitors (AID 720503); conditions: Recombinant BLM helicase DNA unwinding, red fluorescence; note: potency is the fitted concentration of half-maximal effect; nearly all actives have a fitted effect of over 60% in size
# Method in brief: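 Steps: compounds added to 1 nM BLM in pH 8.0 Tris buffer with 2 mM MgCl2; 15 min room-temperature incubation; substrates added (100 nM DNA, 2 mM ATP final); discontinuous kinetic fluorescence measurement, reads spaced 15 min.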
# Chain of Rap guanine nucleotide exchange factor 3 (Homo sapiens) (O95398 whole entry, looked up): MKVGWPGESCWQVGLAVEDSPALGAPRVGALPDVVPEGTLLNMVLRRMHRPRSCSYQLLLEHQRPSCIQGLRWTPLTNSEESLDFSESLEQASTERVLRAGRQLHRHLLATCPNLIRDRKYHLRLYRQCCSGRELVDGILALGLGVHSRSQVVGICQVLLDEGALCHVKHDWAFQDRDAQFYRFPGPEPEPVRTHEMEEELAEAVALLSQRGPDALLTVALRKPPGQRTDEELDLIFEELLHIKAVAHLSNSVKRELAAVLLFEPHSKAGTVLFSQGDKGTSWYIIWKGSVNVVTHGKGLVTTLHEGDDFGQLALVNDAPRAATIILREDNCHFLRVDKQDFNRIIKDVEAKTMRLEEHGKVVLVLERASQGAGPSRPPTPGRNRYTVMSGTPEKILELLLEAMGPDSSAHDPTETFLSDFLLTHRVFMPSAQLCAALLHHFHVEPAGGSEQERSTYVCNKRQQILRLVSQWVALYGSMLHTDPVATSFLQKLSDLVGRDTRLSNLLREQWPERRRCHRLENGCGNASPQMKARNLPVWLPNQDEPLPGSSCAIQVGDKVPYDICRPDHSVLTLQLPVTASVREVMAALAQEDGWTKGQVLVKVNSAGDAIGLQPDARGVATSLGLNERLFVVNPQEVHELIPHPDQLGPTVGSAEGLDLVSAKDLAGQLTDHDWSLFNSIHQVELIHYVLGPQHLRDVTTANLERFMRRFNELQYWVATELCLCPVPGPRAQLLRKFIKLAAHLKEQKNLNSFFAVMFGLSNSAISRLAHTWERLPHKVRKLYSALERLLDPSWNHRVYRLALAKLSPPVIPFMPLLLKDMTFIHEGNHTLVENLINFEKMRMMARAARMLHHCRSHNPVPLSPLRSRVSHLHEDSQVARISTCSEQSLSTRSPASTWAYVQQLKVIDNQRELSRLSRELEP
# Chain of Rap guanine nucleotide exchange factor 4 (Homo sapiens) (Q8WZA2 whole entry, looked up): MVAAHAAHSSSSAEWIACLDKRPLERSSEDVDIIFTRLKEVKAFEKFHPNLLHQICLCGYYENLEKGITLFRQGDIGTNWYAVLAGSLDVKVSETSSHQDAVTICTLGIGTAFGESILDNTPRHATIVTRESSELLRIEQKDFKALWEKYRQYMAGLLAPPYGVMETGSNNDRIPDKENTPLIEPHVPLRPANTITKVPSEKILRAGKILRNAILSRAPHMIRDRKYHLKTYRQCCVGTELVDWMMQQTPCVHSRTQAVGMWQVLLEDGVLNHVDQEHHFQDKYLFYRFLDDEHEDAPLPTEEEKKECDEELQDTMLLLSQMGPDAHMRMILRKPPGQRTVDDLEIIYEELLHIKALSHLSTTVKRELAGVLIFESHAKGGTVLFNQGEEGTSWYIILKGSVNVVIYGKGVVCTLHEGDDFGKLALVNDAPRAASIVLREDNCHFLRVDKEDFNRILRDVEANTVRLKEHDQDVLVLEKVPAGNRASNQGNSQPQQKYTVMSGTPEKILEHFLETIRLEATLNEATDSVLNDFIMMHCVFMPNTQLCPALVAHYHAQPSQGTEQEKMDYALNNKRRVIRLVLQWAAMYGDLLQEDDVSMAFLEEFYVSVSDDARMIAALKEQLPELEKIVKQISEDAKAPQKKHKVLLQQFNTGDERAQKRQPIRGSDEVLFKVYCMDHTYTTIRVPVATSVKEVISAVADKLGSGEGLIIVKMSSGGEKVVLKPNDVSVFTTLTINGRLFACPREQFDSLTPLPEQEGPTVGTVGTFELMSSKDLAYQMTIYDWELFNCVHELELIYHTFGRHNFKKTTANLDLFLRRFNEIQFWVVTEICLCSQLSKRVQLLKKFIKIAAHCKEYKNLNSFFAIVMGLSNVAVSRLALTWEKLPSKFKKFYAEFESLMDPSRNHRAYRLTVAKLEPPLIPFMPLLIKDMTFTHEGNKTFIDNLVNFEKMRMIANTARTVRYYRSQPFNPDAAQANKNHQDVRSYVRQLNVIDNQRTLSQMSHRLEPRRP
# Chain of Flap endonuclease 1 (Homo sapiens) (P39748 whole entry, looked up): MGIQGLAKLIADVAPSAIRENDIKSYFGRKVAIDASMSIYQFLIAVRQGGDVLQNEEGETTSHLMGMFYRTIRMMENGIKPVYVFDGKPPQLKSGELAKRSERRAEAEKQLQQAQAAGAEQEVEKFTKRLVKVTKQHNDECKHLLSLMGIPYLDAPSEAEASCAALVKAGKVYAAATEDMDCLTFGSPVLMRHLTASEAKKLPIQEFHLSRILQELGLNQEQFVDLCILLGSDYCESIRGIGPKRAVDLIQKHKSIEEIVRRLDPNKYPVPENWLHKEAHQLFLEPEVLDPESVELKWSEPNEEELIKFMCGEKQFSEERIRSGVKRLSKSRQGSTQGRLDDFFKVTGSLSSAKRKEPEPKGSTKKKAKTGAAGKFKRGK
# Chain of DNA dC->dU-editing enzyme APOBEC-3G (Homo sapiens) (Q9HC16 whole entry, looked up): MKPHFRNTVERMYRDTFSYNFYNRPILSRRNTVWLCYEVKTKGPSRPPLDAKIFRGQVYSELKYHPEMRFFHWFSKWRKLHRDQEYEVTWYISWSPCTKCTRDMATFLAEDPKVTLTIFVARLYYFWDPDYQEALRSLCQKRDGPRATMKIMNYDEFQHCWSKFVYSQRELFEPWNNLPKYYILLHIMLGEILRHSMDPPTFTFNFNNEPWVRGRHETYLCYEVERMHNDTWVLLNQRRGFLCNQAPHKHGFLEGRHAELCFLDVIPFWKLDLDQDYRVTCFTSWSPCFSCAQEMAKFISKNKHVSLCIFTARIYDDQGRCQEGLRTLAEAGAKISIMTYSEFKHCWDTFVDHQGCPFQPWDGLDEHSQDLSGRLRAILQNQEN
# Chain of Phosphoglycerate kinase, glycosomal (Trypanosoma brucei brucei) (P07378 whole entry, looked up): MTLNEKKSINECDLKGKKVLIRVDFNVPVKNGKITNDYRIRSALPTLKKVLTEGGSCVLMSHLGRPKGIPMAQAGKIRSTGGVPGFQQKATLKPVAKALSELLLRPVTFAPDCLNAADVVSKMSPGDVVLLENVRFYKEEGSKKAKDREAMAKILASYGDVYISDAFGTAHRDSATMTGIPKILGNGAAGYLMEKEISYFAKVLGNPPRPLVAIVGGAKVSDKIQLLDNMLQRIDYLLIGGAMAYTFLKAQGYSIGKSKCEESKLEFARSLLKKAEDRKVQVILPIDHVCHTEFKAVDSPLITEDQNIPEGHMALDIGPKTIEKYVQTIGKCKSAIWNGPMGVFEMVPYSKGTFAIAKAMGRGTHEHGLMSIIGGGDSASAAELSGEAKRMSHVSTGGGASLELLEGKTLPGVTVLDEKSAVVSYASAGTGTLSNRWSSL
# Chain of Cytochrome P450 3A4 (Homo sapiens) (P08684 whole entry, looked up): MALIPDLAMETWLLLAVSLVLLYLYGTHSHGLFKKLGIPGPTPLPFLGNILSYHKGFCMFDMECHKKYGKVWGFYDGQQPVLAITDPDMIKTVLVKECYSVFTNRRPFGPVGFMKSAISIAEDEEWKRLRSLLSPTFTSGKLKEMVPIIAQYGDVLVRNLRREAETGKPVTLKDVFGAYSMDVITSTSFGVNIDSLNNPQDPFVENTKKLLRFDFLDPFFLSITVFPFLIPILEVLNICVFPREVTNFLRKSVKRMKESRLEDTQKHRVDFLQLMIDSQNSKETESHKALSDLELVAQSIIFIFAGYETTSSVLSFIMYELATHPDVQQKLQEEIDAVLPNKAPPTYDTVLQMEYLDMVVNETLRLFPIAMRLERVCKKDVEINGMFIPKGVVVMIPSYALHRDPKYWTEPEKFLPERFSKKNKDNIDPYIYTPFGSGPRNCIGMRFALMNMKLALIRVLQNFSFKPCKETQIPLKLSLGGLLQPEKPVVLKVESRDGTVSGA
# Chain of Bifunctional 3'-5' exonuclease/ATP-dependent helicase WRN (Homo sapiens) (Q14191 whole entry, looked up): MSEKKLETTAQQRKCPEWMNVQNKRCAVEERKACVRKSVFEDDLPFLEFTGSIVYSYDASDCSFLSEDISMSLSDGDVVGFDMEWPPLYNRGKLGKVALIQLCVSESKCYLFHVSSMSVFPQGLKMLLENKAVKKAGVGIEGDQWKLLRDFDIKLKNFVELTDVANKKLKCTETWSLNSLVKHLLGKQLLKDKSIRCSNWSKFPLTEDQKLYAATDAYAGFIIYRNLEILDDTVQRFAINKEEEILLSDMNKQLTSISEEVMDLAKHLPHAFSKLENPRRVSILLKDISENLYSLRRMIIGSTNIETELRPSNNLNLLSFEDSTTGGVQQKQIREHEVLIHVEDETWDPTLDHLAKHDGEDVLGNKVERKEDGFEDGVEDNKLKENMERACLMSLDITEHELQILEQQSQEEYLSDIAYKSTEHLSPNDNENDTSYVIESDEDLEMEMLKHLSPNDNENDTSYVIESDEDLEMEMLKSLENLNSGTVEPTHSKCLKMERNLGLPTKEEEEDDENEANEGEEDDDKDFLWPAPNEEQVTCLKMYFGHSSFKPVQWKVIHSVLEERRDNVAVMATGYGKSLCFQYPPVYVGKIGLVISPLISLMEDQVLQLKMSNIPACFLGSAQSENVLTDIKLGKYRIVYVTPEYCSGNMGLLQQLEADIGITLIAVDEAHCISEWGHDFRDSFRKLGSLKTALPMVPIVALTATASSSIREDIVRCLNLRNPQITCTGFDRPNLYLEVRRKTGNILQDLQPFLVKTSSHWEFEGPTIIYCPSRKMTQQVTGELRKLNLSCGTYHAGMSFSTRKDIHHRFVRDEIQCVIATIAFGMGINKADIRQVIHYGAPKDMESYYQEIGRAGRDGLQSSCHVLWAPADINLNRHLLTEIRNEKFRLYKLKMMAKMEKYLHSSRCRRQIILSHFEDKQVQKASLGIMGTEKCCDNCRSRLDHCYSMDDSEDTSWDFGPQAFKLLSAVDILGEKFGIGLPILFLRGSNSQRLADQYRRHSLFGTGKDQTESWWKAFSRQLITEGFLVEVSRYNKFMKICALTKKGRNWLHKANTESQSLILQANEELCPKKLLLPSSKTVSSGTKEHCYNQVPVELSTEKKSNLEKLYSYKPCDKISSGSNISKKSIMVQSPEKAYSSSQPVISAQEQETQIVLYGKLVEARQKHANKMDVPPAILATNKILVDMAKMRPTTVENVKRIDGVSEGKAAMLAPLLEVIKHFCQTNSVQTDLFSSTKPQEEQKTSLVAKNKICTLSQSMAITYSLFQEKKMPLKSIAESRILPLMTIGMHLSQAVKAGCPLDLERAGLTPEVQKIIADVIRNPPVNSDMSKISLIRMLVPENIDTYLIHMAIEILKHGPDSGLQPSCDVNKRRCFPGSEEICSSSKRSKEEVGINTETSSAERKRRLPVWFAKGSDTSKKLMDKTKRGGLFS
structure (smiles),measurement,setting,value
CN1CC[C@@]2(C)c3cc(O)ccc3N(C)[C@@H]12,Potency,[1],inactive
same,outcome,[2],inactive
same,Potency,[3],inactive
same,Potency,[4],inactive
same,Potency,[5],inactive
same,Potency,[6],inactive
same,outcome,[7],inactive
same,Potency,[8],5620 nM (active)
COc1ccc(N2C(=O)/C(=C/c3ccco3)C(=O)NC2=S)cc1,outcome,[9],inactive
same,outcome,[10],inactive
same,Potency,[11],517 nM (active)
same,Potency,[12],1060 nM (active)
same,Potency,[13],1520 nM (active)
same,Potency,[14],21300 nM (active)
same,Potency,[15],3410 nM (active)
same,Potency,[16],670 nM (active)
same,Potency,[17],2390 nM (active)
same,Potency,[18],215 nM (active)
same,Potency,[3],6310 nM (active)
same,Potency,[4],inactive
same,activation,[5],"10.2% [at 17.1 µM, percent relative to cAMP agonist control]"
same,"activity change, negative = inhibition",[6],33.5% [at 12.7 µM]
same,"activity change, negative = inhibition",[7],-2.79% [at 30.8 µM]
